Test results published in PubChem BioAssay (EPA / NIEHS).
Active and inactive are the calls of the source. The calls were made as follows: active = hit-call score of the fitted dose curve at least 0.9, where 1 is the maximum; inactive = score below 0.9.

Columns and labels:
Conditions in all cases: mRNA level, 48 h; actives raise or lower the signal
[1] = read-out: Alkaline Phosphatase, Placental (ALPP) gene, ALPP (gene 250); assay: LTEA_HepaRG_ALPP: Life Technologies and Expression Analysis (LTEA) Assay for Alkaline Phosphatase, Placental (ALPP) gene using HepaRG (AID 2283468);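 as to AC50: differentiated human HepaRG liver cells in serum-free induction medium; ALPP transcript by TaqMan qRT-PCR normalized to ACTB GAPDH and POLR2A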
Procedure, shortened: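 Using human liver HepaRG cells, chemicals are tested in duplicate over 48 h at half-log concentrations topping at 100 uM; phenobarbital 1 mM serves as induction control. ALPP mRNA change by qRT-PCR, bidirectional fit against vehicle.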

[2] = read-out: Bcl-2 (BAD) gene, BAD (gene 572); assay: LTEA_HepaRG_BAD: Life Technologies and Expression Analysis (LTEA) Assay for Bcl-2 (BAD) gene using HepaRG (AID 2283469)
Procedure, shortened: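 Activity values reflect up- or down-regulation of BAD mRNA in human HepaRG hepatic cells treated 48 h in serum-free medium, with eight-point half-log dosing capped at 100 uM and 0.5% DMSO vehicle.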

[3] = read-out: Bcl-2 (BAX) gene, BAX (gene 581); assay: LTEA_HepaRG_BAX: Life Technologies and Expression Analysis (LTEA) Assay for Bcl-2 (BAX) gene using HepaRG (AID 2283470)
Procedure, shortened: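 Human HepaRG cells treated in duplicate for 48 h across eight concentrations (max 100 uM, 0.5% DMSO); BAX expression measured by qRT-PCR.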

[4] = read-out: adenosine kinase (ADK) gene, ADK (gene 132); assay: LTEA_HepaRG_ADK: Life Technologies and Expression Analysis (LTEA) Assay for adenosine kinase (ADK) gene using HepaRG (AID 2283471)
Procedure, shortened: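 HepaRG (human liver), 48 h chemical exposure, 8-pt half-log series, top 100 uM, 0.5% DMSO vehicle. Readout: ADK mRNA by qRT-PCR vs housekeeping genes; bidirectional curve fit relative to DMSO baseline.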

[5] = read-out: Alpha-fetoprotein (AFP) gene, AFP (gene 174); assay: LTEA_HepaRG_AFP: Life Technologies and Expression Analysis (LTEA) Assay for Alpha-fetoprotein (AFP) gene using HepaRG (AID 2283472);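 as to AC50: AFP transcript by TaqMan qRT-PCR normalized to ACTB GAPDH and POLR2A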
Procedure, shortened: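 Measures AFP mRNA change in HepaRG after 48 h chemical exposure (8 half-log concentrations, highest 100 uM, 0.5% DMSO). Fold change relative to DMSO, fitted in both directions.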

[6] = read-out: BCL2L11 (gene 10018); assay: LTEA_HepaRG_BCL2L11: Life Technologies and Expression Analysis (LTEA) Assay for Bcl-2 (BCL2L11) gene using HepaRG (AID 2283473)
Procedure, shortened: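 Human hepatic HepaRG cultures are treated 48 h with test chemicals (maximum 100 uM, 0.5% DMSO vehicle). Expression of BCL2L11 is measured by qRT-PCR against ACTB, GAPDH and POLR2A, with activity in either direction scored relative to vehicle.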

[7] = read-out: Apolipoprotein A-V (APOA5) gene, APOA5 (gene 116519); assay: LTEA_HepaRG_APOA5: Life Technologies and Expression Analysis (LTEA) Assay for Apolipoprotein A-V (APOA5) gene using HepaRG (AID 2283474)
Procedure, shortened: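 Concentration-response of APOA5 expression in HepaRG: eight half-log doses to 100 uM, 48 h, qRT-PCR normalized to ACTB/GAPDH/POLR2A, bidirectional fitting with 0.5% DMSO as baseline.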

[8] = read-out: Apoptosis regulator Bcl-2 (Homo sapiens) (UniProt P10415); assay: LTEA_HepaRG_BCL2: Life Technologies and Expression Analysis (LTEA) Assay for Bcl-2 gene using HepaRG (AID 2283475);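 also: BCL2 transcript by TaqMan qRT-PCR normalised to ACTB GAPDH and POLR2A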
Procedure, shortened: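 Each chemical was tested in duplicate on HepaRG cultures held in serum-free induction medium for 48 h, highest concentration 100 uM with half-log dilutions. Transcript levels came from multiplexed qRT-PCR, normalised to housekeeping genes; activity was scored in either direction relative to DMSO.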

[9] = read-out: Bcl-2 (BID) gene, BID (gene 637); assay: LTEA_HepaRG_BID: Life Technologies and Expression Analysis (LTEA) Assay for Bcl-2 (BID) gene using HepaRG (AID 2283476)
Procedure, shortened: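 Assay used HepaRG hepatic cells treated 48 h in serum-free medium with half-log dilutions from 100 uM. Endpoint: BID mRNA, qRT-PCR, normalized to ACTB/GAPDH/POLR2A.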

[10] = read-out: Caspase-3 (Homo sapiens) (UniProt P42574); assay: LTEA_HepaRG_CASP3: Life Technologies and Expression Analysis (LTEA) Assay for cysteine-aspartic acid protease (CASP3) using HepaRG (AID 2283477)
Procedure, shortened: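 Transcript-level assay: CASP3 mRNA in human HepaRG after 48 h treatment, eight half-log concentrations from 100 uM in 0.5% DMSO, quantified by qRT-PCR.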

[11] = read-out: Cytochrome P450 (CYP1A2), CYP1A2 (gene 1544); assay: LTEA_HepaRG_CYP1A2: Life Technologies and Expression Analysis (LTEA) Assay for Cytochrome P450 (CYP1A2) using HepaRG (AID 2283479);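 as to AC50: TaqMan qRT-PCR transcript level normalized to ACTB GAPDH and POLR2A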
Procedure, shortened: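 In duplicate wells, HepaRG cultures maintained in 0.5% DMSO were treated 48 h across an 8-point, half-log series topping at 100 uM; phenobarbital (1 mM) served as induction control. Expression was read by qRT-PCR.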

[12] = read-out: cysteine-aspartic acid protease (CASP8), CASP8 (gene 841); assay: LTEA_HepaRG_CASP8: Life Technologies and Expression Analysis (LTEA) Assay for cysteine-aspartic acid protease (CASP8) using HepaRG (AID 2283480)
Procedure, shortened: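 Concentration-response in duplicate up to 100 uM (half-log steps, 0.5% DMSO) on differentiated HepaRG cultures for 48 h. Expression change of CASP8 mRNA is determined by TaqMan qRT-PCR with housekeeping-gene normalization.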

[13] = read-out: Cytochrome P450 (CYP2B6), CYP2B6 (gene 1555); assay: LTEA_HepaRG_CYP2B6: Life Technologies and Expression Analysis (LTEA) Assay for Cytochrome P450 (CYP2B6) using HepaRG (AID 2283481)
Procedure, shortened: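 Human HepaRG, 48 h dosing, 0.5% DMSO vehicle, top dose 100 uM. CYP2B6 transcript by qRT-PCR, housekeeping-normalized, bidirectional curve fit.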

[14] = read-out: Cytochrome P450 2C19 (Homo sapiens) (UniProt P33261); assay: LTEA_HepaRG_CYP2C19: Life Technologies and Expression Analysis (LTEA) Assay for CYP2C19 using HepaRG (AID 2283482)
Procedure, shortened: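 Endpoint: CYP2C19 mRNA change, bidirectional fit vs 0.5% DMSO. Cells: HepaRG, 48 h exposure, eight-point series topping at 100 uM. Quantitation: qRT-PCR normalized to ACTB, GAPDH, POLR2A.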

[15] = read-out: CYP2C9 (gene 1559); assay: LTEA_HepaRG_CYP2C9: Life Technologies and Expression Analysis (LTEA) Assay for CYP2C9 using HepaRG (AID 2283484)
Procedure, shortened: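 Eight-point concentration-response (highest 100 uM, half-log dilutions) in HepaRG cells for 48 h; CYP2C9 expression by qRT-PCR normalized to ACTB, GAPDH, POLR2A. Bidirectional fit, DMSO baseline.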

[16] = read-out: CYP2E1 (gene 1571); assay: LTEA_HepaRG_CYP2E1: Life Technologies and Expression Analysis (LTEA) Assay for CYP2E1 using HepaRG (AID 2283485)
Procedure, shortened: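 Assay uses 48 h exposure of HepaRG hepatic cells, eight concentrations to 100 uM. Expression of CYP2E1 is quantified by TaqMan qRT-PCR with ACTB, GAPDH and POLR2A normalization; curves fitted in both directions relative to vehicle.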

[17] = read-out: Peroxisomal acyl-coenzyme A oxidase 1 (ACOX1) gene, ACOX1 (gene 51); assay: LTEA_HepaRG_ACOX1: Life Technologies and Expression Analysis (LTEA) Assay for Peroxisomal acyl-coenzyme A oxidase 1 (ACOX1) gene using HepaRG (AID 2283467)
Procedure, shortened: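 Human HepaRG hepatic cultures, 48 h treatment with test chemicals up to 100 uM. ACOX1 expression read by qRT-PCR relative to 0.5% DMSO vehicle.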

[18] = read-out: Cytochrome P450 (CYP24A1), CYP24A1 (gene 1591); assay: LTEA_HepaRG_CYP24A1: Life Technologies and Expression Analysis (LTEA) Assay for Cytochrome P450 (CYP24A1) using HepaRG (AID 2283478)
Procedure, shortened: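 Gene expression of CYP24A1 by TaqMan qRT-PCR in HepaRG after 48 h treatment, highest concentration 100 uM; activity fitted in both directions relative to DMSO vehicle.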

[19] = read-out: CYP2C8 (gene 1558); assay: LTEA_HepaRG_CYP2C8: Life Technologies and Expression Analysis (LTEA) Assay for CYP2C8 using HepaRG (AID 2283483)
Procedure, shortened: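 This is a transcriptional endpoint in HepaRG cultures: 48 h exposure, highest concentration 100 uM. CYP2C8 mRNA is quantified by TaqMan qRT-PCR.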

Measured: AC50

Chain of Caspase-3 (Homo sapiens) (P42574 whole entry, looked up): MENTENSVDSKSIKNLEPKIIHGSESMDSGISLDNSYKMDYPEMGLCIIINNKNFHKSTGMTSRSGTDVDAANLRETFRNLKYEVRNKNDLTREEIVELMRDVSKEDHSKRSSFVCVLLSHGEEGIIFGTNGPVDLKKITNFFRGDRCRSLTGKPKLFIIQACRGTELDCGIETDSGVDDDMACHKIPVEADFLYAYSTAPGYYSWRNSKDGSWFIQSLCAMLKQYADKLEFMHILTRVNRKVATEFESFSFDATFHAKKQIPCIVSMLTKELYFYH
Chain of Cytochrome P450 2C19 (Homo sapiens) (P33261 whole entry, looked up): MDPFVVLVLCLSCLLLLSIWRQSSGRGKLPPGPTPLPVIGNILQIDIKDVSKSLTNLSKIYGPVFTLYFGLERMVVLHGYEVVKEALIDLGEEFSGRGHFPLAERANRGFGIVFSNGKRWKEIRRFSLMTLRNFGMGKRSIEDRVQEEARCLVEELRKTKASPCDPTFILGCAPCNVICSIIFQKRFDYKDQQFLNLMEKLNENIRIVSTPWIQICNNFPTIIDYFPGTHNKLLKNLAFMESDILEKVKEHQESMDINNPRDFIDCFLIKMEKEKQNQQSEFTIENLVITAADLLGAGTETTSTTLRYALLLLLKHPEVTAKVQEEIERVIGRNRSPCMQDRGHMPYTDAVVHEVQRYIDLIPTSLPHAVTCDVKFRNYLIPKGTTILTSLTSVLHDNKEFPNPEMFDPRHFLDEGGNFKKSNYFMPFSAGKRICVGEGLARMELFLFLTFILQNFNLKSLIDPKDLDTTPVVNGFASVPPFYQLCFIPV
Chain of Apoptosis regulator Bcl-2 (Homo sapiens) (P10415 whole entry, looked up): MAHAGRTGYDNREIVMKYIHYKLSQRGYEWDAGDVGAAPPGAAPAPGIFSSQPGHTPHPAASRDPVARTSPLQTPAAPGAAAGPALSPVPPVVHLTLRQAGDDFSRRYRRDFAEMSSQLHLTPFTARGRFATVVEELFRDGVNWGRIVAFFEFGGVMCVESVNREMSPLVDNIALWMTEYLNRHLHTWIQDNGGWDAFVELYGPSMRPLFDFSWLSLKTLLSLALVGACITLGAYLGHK

O=C(Nc1ccccc1)c1ccccc1I
active: [5] 50 µM | [11] 10.4 µM | [13] 11.1 µM | [15] 50 µM | [16] 32 µM
not listed: [17] | [18] | [19]
inactive: all other assays above

CCN(CC)N=O
not listed: [3] | [17] | [18] | [19]
inactive: all other assays above

N#CC(Br)Br
not listed: [3] | [19]
inactive: all other assays above

OCCOCCO
active: [13] 0.128 µM
not listed: [3] | [18]
inactive: all other assays above

CN(C)c1ccc(C(=O)c2ccc(N(C)C)cc2)cc1
active: [1] 3.13 µM | [5] 50 µM | [8] 8.06 µM | [13] 12.2 µM | [16] 50 µM
not listed: [3] | [11] | [18]
inactive: all other assays above

N#CC(Br)(Br)C(N)=O
not listed: [11] | [17] | [18] | [19]
inactive: all other assays above

Clc1ccccc1Cl
not listed: [3] | [11]
inactive: all other assays above

O=[N+]([O-])C(Br)(CO)CO
not listed: [3] | [11] | [17] | [18]
inactive: all other assays above

CCCCC(CC)COC(=O)c1ccc(C(=O)OCC(CC)CCCC)c(C(=O)OCC(CC)CCCC)c1 (stereo unspecified)
not listed: [3] | [11] | [17] | [19]
inactive: all other assays above

O=Cc1ccco1
not listed: [3] | [11] | [13] | [18] | [19]
inactive: all other assays above

c1ccc(NNc2ccccc2)cc1
active: [11] 32.7 µM | [13] 5.26 µM
not listed: [17] | [18]
inactive: all other assays above

CCCCOC(=O)c1ccccc1C(=O)OCc1ccccc1
not listed: [3] | [11] | [17]
inactive: all other assays above

O=C(O)C1C2CCC(O2)C1C(=O)O (stereo unspecified)
active: [1] 20.1 µM | [5] 75.3 µM | [7] 67.8 µM | [11] 50 µM | [13] 77.7 µM | [14] 82 µM | [15] 86.7 µM | [16] 45.4 µM
inactive: [2] | [3] | [4] | [6] | [8] | [9] | [10] | [18]
